Laboratory results reported in PubChem BioAssay (NCI).
The panel holds about 79,000 compounds, 15% with a hit somewhere; the sample as a whole holds those more often. Activity calls are given as the source filed them. No stated cut-off is given here; in the data, active means growth inhibition above about 70%; inactive means the rest.

How the values were obtained:
[1] = NCI Yeast Anticancer Drug Screen. Data for the mec2-1 strain (AID 157); conditions: S. cerevisiae mec2-1 strain, hits give high values
Outline: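 Yeast mec2-1 mutant treated with compound. Readout: growth inhibition vs vehicle controls.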

[2] = NCI Yeast Anticancer Drug Screen. Data for the rad14 strain (AID 159);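 further: 0% = growth of vehicle-treated control cultures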; conditions: S. cerevisiae rad14 strain growth inhibition, hits give high values
Outline: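 Readout: yeast growth inhibition, referenced to vehicle-only cultures. Strain bears a defined alteration in DNA damage repair.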

[3] = NCI Yeast Anticancer Drug Screen. Data for the sgs1 mgt1 strain (AID 161);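 further: 0% = growth of cultures given vehicle only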; conditions: S. cerevisiae sgs1 mgt1 strain, hits give high values
Outline: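 Inhibition of yeast growth, normalised to vehicle-treated controls, is reported for a strain bearing genetic alterations in DNA damage repair.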

[4] = NCI Yeast Anticancer Drug Screen. Data for the CLN2oe strain (AID 163);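 further: 0% = growth of vehicle-only control cultures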; conditions: S. cerevisiae CLN2oe strain, hits give high values
Outline: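 Read-out: yeast growth inhibition, expressed relative to vehicle-only controls. The strain bears an engineered cell-cycle alteration.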

[5] = NCI Yeast Anticancer Drug Screen. Data for the cln2 rad14 strain (AID 165);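 further: 0% = growth equal to vehicle treated cultures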; conditions: S. cerevisiae cln2 rad14 strain, hits give high values
Outline: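 cln2 rad14 yeast strain; compound exposure; growth inhibition read vs vehicle controls.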

[6] = NCI Yeast Anticancer Drug Screen. Data for the bub3 strain (AID 167); conditions: S. cerevisiae bub3 mutant strain, hits give high values
Outline: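 Part of a panel of yeast mutants defective in DNA damage repair or cell cycle regulation. Each strain is grown with compound, and inhibition is calculated relative to solvent-treated cultures.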

[7] = NCI Yeast Anticancer Drug Screen. Data for the wt2 strain (AID 169);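 further: 0% = growth of vehicle-treated yeast cultures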; conditions: S. cerevisiae wt2 strain growth inhibition, hits give high values
Outline: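 Read-out: growth inhibition versus vehicle-treated control cultures after compound exposure of the yeast strain.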

[8] = NCI Yeast Anticancer Drug Screen. Data for the mlh1 strain (AID 171);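 further: 0% = growth of vehicle-treated control cultures of the same strain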; conditions: S. cerevisiae mlh1 strain growth inhibition, hits give high values
Outline: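 Read-out: growth inhibition versus vehicle controls. Strain: engineered yeast with a defined DNA repair or cell cycle defect, compound-treated.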

[9] = NCI Yeast Anticancer Drug Screen. Data for the sgs1 strain (AID 173);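 further: 0% = growth of vehicle-only control cultures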; conditions: S. cerevisiae sgs1 mutant, hits give high values
Outline: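 Read-out: yeast growth inhibition relative to vehicle controls, following compound exposure of a strain with a defined DNA repair/cell cycle alteration.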

[10] = NCI Yeast Anticancer Drug Screen. Data for the mlh1 rad18 strain (AID 175); conditions: S. cerevisiae mlh1 rad18 strain growth inhibition, hits give high values
Outline: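 Yeast w/ defined DNA-repair lesions; compound exposure; growth vs vehicle controls → % inhibition.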

[11] = NCI Yeast Anticancer Drug Screen. Data for the rad18 strain (AID 177); conditions: S. cerevisiae rad18 mutant growth inhibition, hits give high values
Outline: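 Readout: growth inhibition vs vehicle controls. Cells: genetically altered yeast strain, DNA repair defect.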

[12] = NCI Yeast Anticancer Drug Screen. Data for the wt1 strain (AID 149);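 further: 0% = growth of vehicle-treated wt1 cultures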; conditions: S. cerevisiae wt1 strain (SPY 50644) growth inhibition, hits give high values
Outline: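 The wt1 strain was treated with compounds, and growth was compared with vehicle-treated cultures to give inhibition.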

[13] = NCI Yeast Anticancer Drug Screen. Data for the rad50EPP+ strain (AID 151);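 further: 0% = growth of vehicle-treated control cultures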; conditions: S. cerevisiae rad50 mutant strain, hits give high values
Outline: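 Growth inhibition read against vehicle controls in rad50EPP+ yeast, a strain altered in DNA damage repair, after compound exposure.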

[14] = NCI Yeast Anticancer Drug Screen. Data for the mgt1 strain (AID 153); conditions: S. cerevisiae mgt1 mutant growth inhibition, hits give high values
Outline: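 mgt1 yeast grown with test compound; read-out is growth inhibition versus vehicle-treated cultures.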

[15] = NCI Yeast Anticancer Drug Screen. Data for the rad50 strain (AID 155);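 further: 0% = growth of vehicle-only cultures of the same strain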; conditions: S. cerevisiae rad50 strain growth inhibition, hits give high values
Outline: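 Cells are treated with compound, grown, and their growth is then scored against vehicle-only cultures of the same repair-deficient yeast strain.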

[16] = NCI Yeast Anticancer Drug Screen. Data for the rad52 strain (AID 147);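 further: 0% = growth of vehicle-treated control cultures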; conditions: S. cerevisiae rad52 mutant growth inhibition, hits give high values
Outline: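 Read-out: growth inhibition versus vehicle-treated controls. Cells were a DNA repair-deficient yeast strain treated with compounds.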

[17] = at 5.0 µM (retest, dose inferred, filed as 0.5)
[18] = at 50.0 µM (retest, dose inferred, filed as 5.0)

Measured: growth inhibition

CCCCOC(=O)N[C@H]1CCc2cc(OC)c(OC)c(OC)c2-c2ccc(SC)c(=O)cc21
inactive: [2]; at 1.2 µM -1% | [2]; at 3.7 µM 2% | [2]; at 11.0 µM 7% | [2]; at 33.0 µM 49% | [3]; [17] 3% | [3]; [18] -13% | [4]; at 1.2 µM -2% | [4]; at 3.7 µM -5% | [4]; at 11.0 µM -1% | [4]; at 33.0 µM 30% | [5]; [17] -17% | [5]; [18] 60% | [5]; at 50.0 µM 58.3% | [6]; at 1.2 µM -9% | [6]; at 3.7 µM -8% | [6]; [17] 0% | [6]; at 11.0 µM -5% | [6]; at 33.0 µM 2% | [6]; [18] 55% | [7]; at 1.2 µM -2% | [7]; at 3.7 µM -3% | [7]; at 11.0 µM -1% | [7]; at 33.0 µM 29% | [8]; at 1.2 µM -4% | [8]; at 3.7 µM -3% | [8]; at 11.0 µM 2% | [8]; at 33.0 µM 27% | [9]; at 1.2 µM -3% | [9]; at 3.7 µM -5% | [9]; at 11.0 µM 2% | [9]; at 33.0 µM 38% | [10]; [17] -12% | [10]; [18] 47% | [11]; at 1.2 µM -1% | [11]; at 3.7 µM 0% | [11]; at 11.0 µM 7% | [11]; at 33.0 µM 26%
active: [1]; at 100.0 µM 81% | [2]; at 100.0 µM 84% | [3]; at 50.0 µM 82.5% | [4]; at 100.0 µM 79% | [6]; at 50.0 µM 77.8% | [6]; at 100.0 µM 81% | [7]; at 100.0 µM 86% | [8]; at 100.0 µM 90% | [9]; at 100.0 µM 89% | [10]; at 50.0 µM 92.9% | [11]; at 100.0 µM 80%

CC(C)c1ccccc1NC(=O)/C(Cl)=C(\Cl)C(=O)O
inactive: [12]; at 1.2 µM -1% | [12]; at 3.7 µM -1% | [12]; at 11.0 µM -1% | [12]; at 33.0 µM 1% | [12]; at 100.0 µM 59% | [13]; at 1.2 µM 2% | [13]; at 3.7 µM 4% | [13]; at 11.0 µM 7% | [13]; at 33.0 µM 21% | [14]; at 1.2 µM 1% | [14]; at 3.7 µM 3% | [14]; at 11.0 µM 5% | [14]; at 33.0 µM 8% | [15]; at 1.2 µM 0% | [15]; at 3.7 µM 0% | [15]; [17] 0% | [15]; at 11.0 µM -2% | [15]; at 33.0 µM 11% | [15]; at 50.0 µM 30.1% | [1]; at 1.2 µM 1% | [1]; at 3.7 µM 0% | [1]; [17] 26% | [1]; at 11.0 µM 1% | [1]; at 33.0 µM 7% | [1]; [18] 27% | [1]; at 50.0 µM 6.85% | [2]; at 1.2 µM 2% | [2]; at 3.7 µM 2% | [2]; at 11.0 µM 4% | [2]; at 33.0 µM 6% | [3]; [17] -12% | [3]; [18] 16% | [3]; at 50.0 µM 2.4% | [4]; at 1.2 µM 1% | [4]; at 3.7 µM 6% | [4]; at 11.0 µM 5% | [4]; at 33.0 µM 2% | [5]; [17] 13% | [5]; [18] 63% | [5]; at 50.0 µM 51.6% | [6]; at 1.2 µM 0% | [6]; at 3.7 µM 1% | [6]; [17] 9% | [6]; at 11.0 µM 5% | [6]; at 33.0 µM 7% | [6]; at 50.0 µM 8.1% | [7]; at 1.2 µM 1% | [7]; at 3.7 µM 0% | [7]; at 11.0 µM 0% | [7]; at 33.0 µM 4% | [8]; at 1.2 µM -1% | [8]; at 3.7 µM 1% | [8]; at 11.0 µM 2% | [8]; at 33.0 µM 4% | [8]; at 100.0 µM 66% | [9]; at 1.2 µM 2% | [9]; at 3.7 µM 4% | [9]; at 11.0 µM 5% | [9]; at 33.0 µM 12% | [10]; [17] 21% | [10]; [18] 28% | [10]; at 50.0 µM 11.9% | [11]; at 1.2 µM 0% | [11]; at 3.7 µM 0% | [11]; at 11.0 µM 1% | [11]; at 33.0 µM 8%
active: [13]; at 100.0 µM 99% | [14]; at 100.0 µM 94% | [15]; [18] 82% | [15]; at 100.0 µM 98% | [1]; at 100.0 µM 99% | [2]; at 100.0 µM 93% | [4]; at 100.0 µM 82% | [6]; [18] 77% | [6]; at 100.0 µM 97% | [7]; at 100.0 µM 88% | [9]; at 100.0 µM 96% | [11]; at 100.0 µM 98%

CC(C)(C)c1nc2c(o1)C(=O)c1ccccc1C2=O
inactive: [16]; at 1.2 µM -27% | [16]; at 3.7 µM -22% | [16]; at 11.0 µM 20% | [13]; at 1.2 µM -19% | [13]; at 3.7 µM -17% | [13]; at 11.0 µM -7% | [14]; at 1.2 µM -21% | [14]; at 3.7 µM -16% | [14]; at 11.0 µM 19% | [15]; at 1.2 µM -56% | [15]; at 3.7 µM -15% | [15]; [17] 23% | [15]; at 11.0 µM 32% | [1]; at 1.2 µM 11% | [1]; at 3.7 µM 15% | [1]; [17] 14% | [1]; at 11.0 µM 27% | [1]; at 33.0 µM 57% | [2]; at 1.2 µM -15% | [2]; at 3.7 µM -5% | [2]; at 11.0 µM 13% | [3]; [17] 32% | [4]; at 1.2 µM -3% | [4]; at 3.7 µM -8% | [4]; at 11.0 µM 6% | [4]; at 33.0 µM 65% | [5]; [17] 3% | [5]; [18] 42% | [6]; at 1.2 µM -3% | [6]; at 3.7 µM 12% | [6]; [17] 52% | [6]; at 11.0 µM 36% | [9]; at 1.2 µM 7% | [9]; at 3.7 µM -10% | [9]; at 11.0 µM 36% | [10]; [17] 21% | [11]; at 1.2 µM -25% | [11]; at 3.7 µM -14% | [11]; at 11.0 µM 4%
active: [16]; at 33.0 µM 89% | [16]; at 100.0 µM 98% | [13]; at 33.0 µM 87% | [13]; at 100.0 µM 97% | [14]; at 33.0 µM 75% | [14]; at 100.0 µM 95% | [15]; at 33.0 µM 90% | [15]; [18] 91% | [15]; at 50.0 µM 85.2% | [15]; at 100.0 µM 97% | [1]; [18] 77% | [1]; at 50.0 µM 94% | [1]; at 100.0 µM 94% | [2]; at 33.0 µM 79% | [2]; at 100.0 µM 98% | [3]; [18] 70% | [3]; at 50.0 µM 93.3% | [4]; at 100.0 µM 96% | [5]; at 50.0 µM 92.1% | [6]; at 33.0 µM 87% | [6]; [18] 90% | [6]; at 50.0 µM 93% | [6]; at 100.0 µM 97% | [9]; at 33.0 µM 88% | [9]; at 100.0 µM 95% | [10]; [18] 86% | [10]; at 50.0 µM 91.5% | [11]; at 33.0 µM 77% | [11]; at 100.0 µM 95%
